In PubChem BioAssay (NCATS):
Results filed as inconclusive are left out. The source made the active and inactive calls. Calls follow the shape of the dose curve; as a rule, active = well fitted inhibition curve with a large enough effect; inconclusive = small, poorly fitted or top-dose-only effect; inactive = no such curve, though single readings can be large or run the other way.

Assay: qHTS to identify inhibitors of the type 1 interferon - major histocompatibility complex class I in skeletal muscle: primary screen against the NCATS Mechanism Interrogation Plate v5.0 (MIPE) Libary (AID 1347411);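 also: plate controls were vehicle for no effect and reference inhibitor for full effect; nearly all actives have a fitted effect of over 65% in size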
Conditions: iHSKM cells + IFN-b, HiBiT-tagged MHC-I luminescence, 24 h; series mostly up to 45.8 µM; activity change, negative = inhibition: at the top concentration
How it was run: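 Seed engineered human myoblasts (HLA-B HiBit) in medium without dexamethasone containing 4 ng/ml IFN-beta; after 1 hr add compound titrations (top 46 uM final). Incubate 24 hrs at 37 C, lyse 10 min with HiBiT reagent, read luminescence.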

SMILES | activity change, negative = inhibition
C#C[C@]1(O)CC[C@H]2[C@@H]3CCc4cc(OC)ccc4[C@H]3CC[C@@]21C | 0.586% (inactive)
Cc1ccc(-c2ncc(Cl)cc2-c2ccc(S(C)(=O)=O)cc2)cn1 | -1.97% (inactive)
C#C[C@]1(O)CC[C@H]2[C@@H]3CCC4=CC(=O)CC[C@@H]4[C@H]3CC[C@@]21CC | -35.5% (inactive)
CCOC(=O)[C@H](CCc1ccccc1)N[C@@H](C)C(=O)N1[C@H](C(=O)O)C[C@@H]2CCC[C@@H]21 | -10.6% (inactive)
COc1cc([C@H]2Oc3cc([C@H]4Oc5cc(O)cc(O)c5C(=O)[C@@H]4O)ccc3O[C@@H]2CO)ccc1O | -25.5% (inactive)
